Compounds with a hit are over-represented: about 1.6% of the library has one in this group of screens.
KCNQ2 enhance – potentiators of rat KCNQ2 potassium channel; B-score at 10 µM; CHO-K1 KCNQ2, FluxOR thallium flux fluorescence; stronger effect = higher value; 0.54% of 310,000 active; Potassium voltage-gated channel subfamily KQT member 2 (Rattus norvegicus), O88943;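 active = fluorescence ratio B-score at least 3 SD of library B-scores, with initial fluorescence B-score within 3 of them, cut at about 5.3 in these data; same plate scores as AID 2156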;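 note: B-score of peak minus minimum over baseline fluorescence ratio after K+ and Tl+ stimulus; positive B-score means potentiation of KCNQ2 with more thallium influx and brighter signal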
KCNQ2 block – rat KCNQ2 potassium channel inhibitors, primary screen, cell-based, CHO-K1, FluxOR thallium flux, B-score; 20 min; stronger effect = lower value; B-score at 10 µM; 1.1% of 310,000 active; AID 2156, 2009;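 active = fluorescence ratio B-score at most minus 3 library SDs, with starting brightness B-score within 2 library SDs, cut at about -5.5 in these data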
Kir21 conf inh – mouse Kir2.1 channel blockers, retest, confirmation, cell-based, FluxOR thallium flux, duplicate; Tl flux remaining, % of negative control (stronger effect = lower value), % at 10 µM; shares compounds with KCNQ2 enhance; Kir2.1-expressing cells, FluxOR thallium flux fluorescence; stronger effect = lower value; 41% of 2,300 active;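 active = Primary-screen hit whose thallium flux fell at least 3 control SD below untreated wells in both duplicates, with normal baseline fluorescence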;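 note: 0% = blank wells without stimulus and 100% = stimulated no-compound controls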
HEK293 ctr – parental HEK293 activity in Kir2.1 inhibitor counter-screen | shares compounds with KCNQ2 enhance | parental HEK293 cells, FluxOR thallium flux fluorescence; 0% = unstimulated blank wells | FluxOR signal as % of negative control (100 = no effect), % at 10 µM | 19% of 2,300 active | AID 2105;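 active = dye signal at least 3 control SD above or below untreated wells in both duplicates, raw fluorescence within 3, either direction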;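 note: percent is based on the flux ratio of peak minus minimum fluorescence over baseline F0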
CHO-K1 ctr – nonspecific thallium flux increase in parental CHO-K1, confirmation, counter-screen for KCNQ2 potentiator project, cell-based, FluxOR thallium flux, duplicate; activity increase over 3SD of controls, % at 10 µM; shares compounds with KCNQ2 enhance; parental CHO-K1 cells, FluxOR thallium flux fluorescence; zero = vehicle mean+3SD, 100% = vehicle-minus-blank window; 43% of 1,200 active;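 active = signal rise of at least 3 SD above the untreated control mean, in both duplicate wells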;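 note: counter screen of KCNQ2 potentiator hits so any rise reflects channel-independent effects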
KCNQ1 sel pot – human KCNQ1 channel potentiation off-target, confirmation, selectivity assay for KCNQ2 potentiator project, cell-based, CHO, FluxOR thallium flux | 28% of 1,200 active | CHO KCNQ1 stable, FluxOR thallium flux fluorescence; beyond 3SD, as % of vehicle-control signal | activation over 3SD threshold, % at 10 µM | shares compounds with KCNQ2 enhance | AID 2283, 2010;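 active = fluorescence ratio rise of at least 3 SD of vehicle wells above their mean, in both replicate wells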;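 note: 0% = vehicle mean plus 3 SD and 100% = vehicle minus unstimulated blank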
Target sequence (P51787 whole entry, looked up): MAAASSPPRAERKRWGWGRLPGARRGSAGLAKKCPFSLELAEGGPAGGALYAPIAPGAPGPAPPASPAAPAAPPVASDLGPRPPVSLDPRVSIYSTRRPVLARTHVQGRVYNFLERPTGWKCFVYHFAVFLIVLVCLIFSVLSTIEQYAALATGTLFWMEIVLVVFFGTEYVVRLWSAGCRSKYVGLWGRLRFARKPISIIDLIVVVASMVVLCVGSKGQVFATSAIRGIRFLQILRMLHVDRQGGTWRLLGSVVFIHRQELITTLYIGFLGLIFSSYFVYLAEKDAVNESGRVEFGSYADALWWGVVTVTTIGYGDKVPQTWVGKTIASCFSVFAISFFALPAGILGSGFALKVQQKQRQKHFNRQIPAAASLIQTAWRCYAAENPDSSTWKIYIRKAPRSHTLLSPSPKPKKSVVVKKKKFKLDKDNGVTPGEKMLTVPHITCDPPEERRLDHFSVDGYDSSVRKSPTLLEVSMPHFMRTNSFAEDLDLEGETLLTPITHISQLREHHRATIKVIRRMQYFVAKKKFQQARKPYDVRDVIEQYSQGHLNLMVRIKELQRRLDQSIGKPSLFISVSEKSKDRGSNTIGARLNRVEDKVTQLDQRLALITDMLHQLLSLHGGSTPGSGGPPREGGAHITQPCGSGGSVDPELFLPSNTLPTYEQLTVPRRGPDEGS
KCNQ2 pot conf – rat KCNQ2 channel potentiators, confirmation, cell-based, CHO, FluxOR thallium flux, duplicate; 68% of 1,200 active; shares compounds with KCNQ2 enhance; CHO-KCNQ2 cells, FluxOR thallium flux fluorescence; potentiation, less the hit threshold, % at 10 µM; AID 2287, 2010;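 active = fluorescence ratio rising 3 SD or more over the vehicle control mean in both replicates, plus primary screen hit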;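 note: peak minus minimum thallium fluorescence divided by baseline after K/Tl stimulus; 0% = vehicle mean plus 3 SD and 100% = vehicle minus unstimulated blank difference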
Kir2-1 sel – mouse Kir2.1 channel activation off-target, confirmation, selectivity assay for KCNQ2 potentiator project, cell-based, HEK293, FluxOR thallium flux; shares compounds with KCNQ2 enhance; HEK293 Kir2.1, FluxOR thallium flux fluorescence; activity over 3SD threshold, % at 10 µM; 2% of 1,200 active;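 active = fluorescence ratio rise of at least 3 SD above the vehicle-control mean, seen in both replicates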;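 note: 0% = vehicle mean plus 3 SD and 100% = vehicle minus no-stimulus blank window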
KCNQ2 W236L pot – potentiators of retigabine-insensitive KCNQ2 W236L, mechanism study for KCNQ2 potentiator project, cell-based, rat KCNQ2 W236L, CHO, automated patch clamp. current increase over 3SD of negative controls (%), stronger effect = higher value, % at 25 µM. 10% of 940 active. shares compounds with KCNQ2 enhance. automated patch clamp current. AID 2558, 2010;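 active = current increase at least 3 SD of the untreated controls above them in both duplicate recordings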
* = called active by the depositor; i = inactive; . = not tested or not shown.

SMILES	KCNQ2 enhance	KCNQ2 block	Kir21 conf inh	HEK293 ctr	others
CCCn1c(C)nc2c(c1=O)c1nc3ccccc3nc1n2CCC1=CCCCC1	.	i	.	.
C=CCOc1c(Br)cc(CNc2ccc3[nH]c(=O)[nH]c3c2)cc1OCC	0.68	i	.	.
CC(C)c1nnc(NC(=O)c2nc(S(=O)(=O)Cc3ccc(F)cc3)ncc2Cl)s1	11.3*	i	i	i	CHO-K1 ctr=-2.6;KCNQ1 sel pot=-14.1;KCNQ2 pot conf=58.1*;Kir2-1 sel=-47.9;KCNQ2 W236L pot=28.3%*
COc1ccc(C(=O)CC(=O)c2ccccc2)cc1	0.38	i	.	.
O=C(NC(=S)N1CCc2ccccc21)c1ccc(Br)o1	9.81*	i	i	399.0%*	CHO-K1 ctr=-8.6;KCNQ1 sel pot=47.9*;KCNQ2 pot conf=75.4*;Kir2-1 sel=-15.2;KCNQ2 W236L pot=i
COC(=O)c1c(NC(=O)c2ccc(Br)s2)sc2c1CCC2	.	i	.	.
COc1cc(CNCc2ccccn2)ccc1OCc1ccc(Cl)cc1Cl	.	i	26.0%*	i
COc1ccc(CCN(Cc2cc3cccc(C)c3[nH]c2=O)C(=O)NC2CCCCC2)cc1OC	.	i	.	.
CC(C)c1nc2n[nH]c(N)c2c2c1CCCC2	2.17	i	40.5%*	i
COc1cccc(OCc2ccc(C(=O)NCC3CCCO3)cc2)c1 (centres undefined)	.	i	.	.
Cc1ccccc1OCC(O)CN1CCN(CC(O)COc2ccccc2C)CC1 (centres undefined)	1.22	i	.	.
Cc1ccc(C2C(/C=C3/SC(=S)NC3=O)=C(c3cccs3)Oc3ccccc32)cc1 (centres undefined)	5.81*	i	i	i	CHO-K1 ctr=-14.1;KCNQ1 sel pot=-8.9;KCNQ2 pot conf=-9.4;Kir2-1 sel=-36.2
COc1cccc(C(=O)NC(=S)N2c3ccccc3CC2C)c1OC (centres undefined)	0.66	i	.	.
CCOC(=O)CSc1nc2cc(C(F)(F)F)cnc2n1C	.	i	.	.
CCCCCC(=O)N1CCN(CCN=CC2=C(O)CC(c3ccc(OC)c(OC)c3)CC2=O)CC1 (centres undefined)	.	i	.	.
C=CCSc1nc2ccccc2c(=O)[nH]1	.	i	.	.
Nc1cc(Cl)ccc1C(=O)OCC(=O)NC1CCCCC1	.	i	.	.
CSc1nnc(-c2sccc2OCc2ccccc2)n1C	.	i	.	.
CCN(Cc1ccccc1)C(c1ccccn1)c1nnnn1C(C)(C)CC (centres undefined)	.	i	.	.
CCC1(CC)C(=O)C2=C3C1[C@H](C(=O)OC)CC(C(=O)OC)C[C@H]3n1c(=O)n(-c3ccccc3)c(=O)n1[C@H]2C (some centres undefined)	.	i	.	.
Cc1ccccc1OCC(=O)N/N=C/c1ccc([N+](=O)[O-])o1	0.13	i	.	.
O=C(NCc1ccco1)c1ccccc1-c1ccc(C(F)(F)F)cc1	6.09*	i	i	i	CHO-K1 ctr=-8.1;KCNQ1 sel pot=23.0*;KCNQ2 pot conf=1.0*;Kir2-1 sel=-39.0;KCNQ2 W236L pot=i
Cc1cc(C)c(OCCCNCc2ccccc2)c(Br)c1	.	i	11.5%*	i
COC(=O)C(C)Sc1nnc(SC(C)C(=O)OC)s1 (centres undefined)	.	i	.	.
O=c1cc(-c2ccccc2)cc(-c2ccccc2)n1O	6.64*	i	i	333.5%*	CHO-K1 ctr=-12.1;KCNQ1 sel pot=96.6*;KCNQ2 pot conf=13.5*;Kir2-1 sel=-17.9;KCNQ2 W236L pot=i
SMILES	KCNQ2 enhance	KCNQ2 block	Kir21 conf inh	HEK293 ctr	others
CC(C)[C@H](NC(=O)c1ccco1)C(=O)OCC(=O)N(C)c1ccccc1	.	i	.	.
CCS(=O)(=O)N1Cc2ccccc2CC1C(=O)NC(C)C12CC3CC(CC(C3)C1)C2 (centres undefined)	.	i	.	.
CCOC(=O)CSC1=C(C#N)C(c2ccc(Cl)cc2)CC(=O)N1 (centres undefined)	0.03	i	47.0%*	i
O=c1[nH]c(CN2CCN(c3ccccc3)CC2)nc2scc(-c3ccccc3)c12	.	i	.	.
OC(CNCc1ccccc1F)COc1cccc2ccccc12 (centres undefined)	.	i	72.5%*	i
Cc1csc(NC(=O)c2cc3c(s2)CCCC3)n1	7.28*	i	i	i	CHO-K1 ctr=95.9*;KCNQ1 sel pot=-18.2;KCNQ2 pot conf=-2.5;Kir2-1 sel=-28.8;KCNQ2 W236L pot=i
Clc1ccc(OCCOCCNCc2ccccc2)cc1Cl	.	i	22.5%*	i
Cc1ccc(C(=O)CCS(=O)(=O)c2ccc(Br)cc2)cc1	.	i	.	.
CC(=O)Nc1cccc(NC(=O)CSc2nc(=O)n(Cc3ccncc3)c3c2CCC3)c1	0.06	i	.	.
O=C(CCS(=O)(=O)c1cccs1)NC1CCCCCC1	1.46	i	.	.
CC(NCCC(Cc1ccccc1)c1ccco1)c1ccccc1 (centres undefined)	.	i	39.0%*	i
Nc1ccccc1SSc1ccccc1N	.	i	.	.
COc1ccc(OC)c(N(CC(=O)Nc2ccccc2F)S(=O)(=O)c2ccccc2)c1	.	i	.	.
O=C(COC(=O)c1ccccc1NC(=O)c1ccco1)NC1CCCCC1	.	i	.	.
Cc1cc(C)c2nc(C)cc(N/N=C/c3ccc(O)cc3)c2c1	-8.07	-8.07*	i	i
Cc1ccc(C(C(=O)NCc2ccc(F)cc2)N(C(=O)c2csnn2)C2CC2)cc1 (centres undefined)	.	i	.	.
COc1ccc(N(CC(=O)NCc2cccnc2)S(=O)(=O)c2ccccc2)c(OC)c1	1.45	i	.	.
COc1ccc(NC(=O)NNS(=O)(=O)c2ccc(Br)cc2)cc1	.	i	.	.

Source: PubChem
